# Compound activity (PubChem BioAssay)
# RXFP1 agonist – RXFP1 (human) receptor agonism; Potency, µM (titrated, usually from 57.5 µM), for inactives: at the top dose activation, hits mostly activators; AID 2676; HEK293T-RXFP1 cAMP TR-FRET, 30 min; response scale: percent of porcine relaxin response, buffer zero; 370,000 compounds, 0.3% hits; note: potency is the fitted concentration of half-maximal effect; % is set by controls: 0 for no effect and ±100 for the full control effect; nearly all actives have a fitted effect of over 60% in size
#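 HEK293T cells stably expressing RXFP1 were pretreated with the PDE4 inhibitor Ro 20174, exposed to compounds for 30 min at 37C, lysed, and cAMP was read by TR-FRET. Data normalized to buffer (basal) and 29 nM porcine relaxin (100%).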
# gsp agonist – agonists of gsp mutant (McCune-Albright syndrome) | gsp mutant cells, cAMP HTRF, 30 min | Potency, µM (top dose mostly 76.9 µM), inactives show top-dose activation (cAMP increase), hits mostly activators | 340,000 compounds, 0.13% hits | AID 624287; active = well fitted activation curve with a large enough effect; inconclusive = small, poorly fitted or top-dose-only effect, or another doubt; inactive = no such curve, though single readings can be large or run the other way; cell line not stated here;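 note: phosphodiesterase inhibitor Ro 20-1724 added with compounds to block cAMP breakdown; potency is the fitted concentration of half-maximal effect; nearly all actives have a fitted effect of over 60% in size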
#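 Cells in DMEM/10% FBS with G418 were pretreated with compounds in DMSO plus […] (300 uM stock) for 30 min at 37C. cAMP was measured by HTRF (cAMP-d2 plus anti-cAMP antibody-K) after 30 min at room temperature.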
# gsp antagonist – antagonizes gsp, the McCune-Albright syndrome mutation; Potency, µM (titrated, usually from 76.9 µM), for the others: at the highest dose activity change, negative = inhibition, actives largely listed as inhibitors; gsp-mutant cells, cAMP HTRF, 30 min; 340,000 compounds, 0.4% hits; calls by dose curve; cell line not stated here;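 note: intracellular cAMP measured with PDE inhibitor Ro 20-1724 present during compound exposure; potency is the fitted concentration of half-maximal effect; % is set by controls: 0 for no effect and ±100 for the full control effect; nearly all actives have a fitted effect of over 65% in size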
#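 Cells, 2000/well, grown 16–24 h in DMEM 10% FBS with 0.5 mg/ml G418, then compounds plus […] (300 uM addition stock), 30 min at 37C. cAMP read by HTRF (cAMP-d2 and anti-cAMP antibody-K in lysis buffer) after 30 min RT.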
# RXFP1 antag – blocks the human relaxin receptor RXFP1 | Q9HBX9 | HEK293-RXFP1, relaxin-stimulated cAMP HTRF, 30 min; stronger effect = lower value | activity change, negative = inhibition, % at 57.5 µM | 350,000 compounds, 0.59% hits | AID 1259400;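 active = activity change of -60% or lower, but not beyond a set lower limit; inconclusive = change between -60% and -40%, or beyond the set limit; inactive = change above -40%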; note: % is set by controls: 0 for no effect and ±100 for the full control effect
# p53 reactivation – re-activators of mutant p53; AID 504706; 320,000 compounds, 0.063% hits; Potency, µM (top dose mostly 92.2 µM), for inactives: at the highest dose activity change, positive = activation, usual class: activators; H1299 p53-A138V BP100-luciferase reporter, luminescence, 24 h; note: potency is the fitted concentration of half-maximal effect; % of control where 0% means no effect; nearly all actives have a fitted effect of over 45% in size
#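 H1299 (p53-null), stable ts p53-A138V + BP100-Luc; 1000 cells/well, Opti-MEM/10% FBS; cpd 4 pt, 1:5; 24 h, 37 deg C, 5% CO2; detection reagent 10 min RT; luminescence.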
# Tb PFK inh-1 – inhibitors of T. brucei phosphofructokinase. O15648. AID 485367. 330,000 compounds, 0.17% hits. T. brucei PFK, ADP-Glo luminescence. Potency, µM (doses to about 57.5 µM), for inactives: at the top dose activity, negative = inhibition, usual class: inhibitors;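 note: potency is the fitted concentration of half-maximal effect; 0% = uninhibited 1x PFK enzyme wells and -100% = no-enzyme wells; nearly all actives have a fitted effect of over 60% in size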
# Target sequence (O15648 whole entry, looked up): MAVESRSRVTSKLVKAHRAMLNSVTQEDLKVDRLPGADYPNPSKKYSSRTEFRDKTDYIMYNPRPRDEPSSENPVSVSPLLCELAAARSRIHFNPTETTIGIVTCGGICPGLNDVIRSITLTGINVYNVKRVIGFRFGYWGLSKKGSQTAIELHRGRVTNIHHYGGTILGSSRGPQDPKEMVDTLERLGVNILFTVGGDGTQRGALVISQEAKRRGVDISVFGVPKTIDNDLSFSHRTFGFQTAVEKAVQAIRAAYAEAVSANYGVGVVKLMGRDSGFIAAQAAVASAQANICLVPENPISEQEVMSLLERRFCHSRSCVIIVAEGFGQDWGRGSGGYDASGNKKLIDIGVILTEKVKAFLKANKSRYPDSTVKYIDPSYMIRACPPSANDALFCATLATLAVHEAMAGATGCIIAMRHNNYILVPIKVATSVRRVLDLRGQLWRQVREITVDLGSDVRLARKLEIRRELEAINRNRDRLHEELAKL
#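 In TEA buffer at pH 8.0 with 5 mM MgCl2, enzyme (1.25 nM) converted F6P (0.5 mM) and ATP (0.1 mM) for 45 min at room temperature. ADP product was read by luciferase luminescence.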
# Tb PFK KinaseGlo – Tb phosphofructokinase inhibition, orthogonal luminescence; Potency, µM (top dose mostly 57.5 µM), for inactives: top-dose inhibition; Tb PFK enzyme, ATP depletion, Kinase-Glo Plus luminescence; shares compounds with Tb PFK inh-1; 1,100 compounds, 47% hits; AID 504636; calls by dose curve; note: potency is the fitted concentration of half-maximal effect; nearly all actives have a fitted effect of over 60% in size
# Tb PFK inh-2 – T. brucei PFK enzyme inhibition, hit validation. Potency, µM (series often up to 57.5 µM), without a hit: at the highest dose activity change, negative = inhibition, hits mostly inhibitors. purified T. brucei PFK, ADP-Glo luminescence, 45 min. 1,100 compounds, 41% hits. shares compounds with Tb PFK inh-1;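 note: potency is the fitted concentration of half-maximal effect; plate controls were full PFK enzyme control for no effect and no enzyme control for full effect; nearly all actives have a fitted effect of over 60% in size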
# * = called active by the depositor; ? = inconclusive; . = no result shown; [ ] = remark or other dose. In the library only some 1.1% were active in any assay of this set; here they are far more common. Unless noted, calls come from the whole dose curve; as a rule, active = well fitted curve in the direction sought with a large enough effect; inconclusive = small, poorly fitted or top-dose-only effect, or another doubt; inactive = no such curve, though single readings can be large; an effect the other way counts as inactive or inconclusive.
SMILES,RXFP1 agonist,gsp agonist,gsp antagonist,RXFP1 antag,p53 reactivation,Tb PFK inh-1,Tb PFK KinaseGlo,Tb PFK inh-2
COc1ccc2c(c1OC)C(=O)OC2c1c(O)n(C2CCCCC2)c(=O)[nH]c1=O (stereo not given),3%,10%,9%,0,-3%,1%,.,.
CC(C)(CS(=O)(=O)[O-])NC(=O)CC[N+](C)(C)CCO,-4%,?,3%,-2,-1%,0.67µM*,0.24µM*,0.43µM*
Cc1cccc(N2CCN(C(=S)c3ccc([N+](=O)[O-])cc3)CC2)c1,2%,-3%,-6%,-7,14%,?,24µM*,?
O=[N+]([O-])c1c(Nc2ccc(O)cc2)cc(Cl)c2nonc12,6%,-25%,7.9µM*,?,-17%,?,7.6µM*,?
C=CCn1c(O)c(/C(C)=N/N2CCN(C)CC2)c(=O)[nH]c1=O,-1%,-1%[15.4 µM],1%,4,0%,0%,.,.
NCCc1c[nH]c2ccc(F)cc12,0%,.,.,.,-4%,?,?,?
CC(Cc1ccccc1)NC(=O)c1ccc(N)cc1 (stereo not given),1%,-4%[15.4 µM],13%,4,.,-3%,.,.
Cc1ccc(NC(=O)Cn2cc(C(=O)c3ccccc3)c3ccccc32)cc1,5%,.,.,-2,.,.,.,.
O=c1c2ccccc2sn1-c1nccs1,8%,-4%[15.4 µM],-23%,?,-9%,8.5µM*,?,?
CC(C)NC(C)C,.,.,.,-3,.,.,.,.
Cc1ccc(NC(=O)Cn2sc3nc(C)cc(C)c3c2=O)c(Cl)c1,6%,12%,-17%,6,-11%,11µM*,?,6µM*
CCn1c(N)c(C(=O)NC)sc1=S,1%,-3%,6%,-6,6%,?,9.5µM*,19µM*
Cc1c(Cl)cccc1NC(=O)C(=O)NNC(=O)c1ccccc1F,0%,-28%,-3%,-21,-2%,?,-27%,?
O=C(NCCS(=O)(=O)N1CCN(c2cccc(Cl)c2)CC1)c1ccc2c(c1)OCO2,1%,-10%[15.4 µM],-1%,-7,0%,?,21µM*,?
O=C1CN(C(=O)CN2CCCCC2)C(c2ccccc2)c2cc(Br)ccc2N1 (stereo not given),-2%,-3%,2%,0,-2%,-5%,.,.
Cc1ccc(N2C(=O)NC(=O)/C(=C\c3cccn3C(C)(C)C)C2=O)cc1,-1%,0%,-10%,-12,-2%,11%,.,.
Cc1ccc(NC(=O)CN(C)C(=O)c2cccc(-n3cccc3)c2)cc1,1%,4%,-12%,-15,-2%,?,?,?
CC(Cc1ccccc1Sc1ccccc1O)N(C)C (stereo not given),0%,-18%,8%,-7,-2%,-1%,.,.
O=C(Cc1ccc(Cl)c(Cl)c1)NNC(=S)NCC1CCCO1 (stereo not given),0%,-31%,4%,6,1%,?,21µM*,?
Cc1cccc(C(=O)Nc2ccc(Cl)cc2C(=O)c2ccccc2)c1,-2%,4%,-11%,-9,8%,3%,.,.
O=C(Cc1ccc(Cl)c(Cl)c1)Nc1ccc(S(=O)(=O)Nc2ncccn2)cc1,2%,-6%[15.4 µM],7%,-2,-2%,2.4µM*,0.85µM*,1.9µM*
COC(=O)C(O)(c1ccc(NC(=O)c2cccs2)cc1)C(F)(F)F (stereo not given),1%,-20%,13%,-11,3%,1%,.,.
O=C(Cc1ccc(F)cc1)N/N=C/c1ccc(-c2ccc(Cl)c(C(=O)O)c2)o1,3%,1%,5%,6,-1%,?,?,?
O=[N+]([O-])c1ccc(N2CC2)c([N+](=O)[O-])c1,.,43%,8%,1,.,.,.,.
CC(C)NC(=S)NNc1nc2ccccc2s1,0%,1%[15.4 µM],12%,-2,4%,?,8.5µM*,7.6µM*
SMILES,RXFP1 agonist,gsp agonist,gsp antagonist,RXFP1 antag,p53 reactivation,Tb PFK inh-1,Tb PFK KinaseGlo,Tb PFK inh-2
COc1ccc(NC(=O)c2cccn(Cc3ccc(Cl)cc3)c2=O)c(OC)c1,1%,.,.,.,.,.,.,.
Cc1cc(NC(=O)C(Cl)(Cl)Cl)no1,-1%,30%[15.4 µM],-5%,3,-5%,0%,.,.
Cc1ccc(NC(=O)C(=O)NNC(=O)c2cccs2)cc1,3%,-13%,1%,5,11%,?,-22%,?
COc1ccc(-n2c(O)c(C=NCCN3CCN(C(C)=O)CC3)c(=O)[nH]c2=S)cc1,4%,?,5%,-6,8%,1%,.,.
Nc1ccccc1C(=O)OCC(=O)N1CCc2ccccc21,3%,-5%[15.4 µM],6%,2,?,5%,.,.
CC(=O)Nc1ccc(S(=O)(=O)NC(CSc2ccc(C(=O)O)cc2[N+](=O)[O-])C(=O)O)cc1 (stereo not given),2%,25%,18%,5,-6%,?,-26%,?
Cc1c(Br)c([N+](=O)[O-])nn1CC(=O)Nc1ccc(CC#N)cc1,-1%,.,.,.,8%,?,?,?
NCc1ccccc1COc1ccccc1,-1%,-34%,10%,-3,-4%,24µM*,?,?
C=CCNc1oc(-c2cccc(Cl)c2)nc1C#N,.,.,.,.,-8%,27µM*,17µM*,30µM*
O=C(Cc1ccccc1)N1CCN(Cc2cccc(Cl)c2)CC1,-2%,7%[15.4 µM],-5%,-6,5%,-3%,.,.
O=C1N=c2ccccc2=C1c1sc(Nc2ccc(O)cc2)nc1O,-2%,-6%[15.4 µM],-6%,-81*,?,?,-3%,15%
O=c1c2cc(F)ccc2sn1-c1ccccc1,2%,.,-17%,.,-37%,6.7µM*,?,?
CC(=O)c1ccc2c(c1)OCO2,-1%,.,1%,.,4%,-5%,.,.
